This is an account of results in PubChem BioAssay (EPA / NIEHS).

Several values for one entry are separate records, joined by “and”; a condition that tells them apart may be missing. Equal entries are not always repeated. Inconclusive results are not listed. Some compounds were tested as several samples or in several runs, with calls that do not always agree. Activity calls are given as the source filed them. The calls were made as follows, unless noted: active = hit-call score of the fitted dose curve at least 0.9, where 1 is the maximum; inconclusive = response in the unintended direction; inactive = score below 0.9.

For orientation: AC50 means the concentration giving half of the maximal activity seen.

A short description of one assay: UKN5_HCS_SBAD2_neurite_outgrowth: University of Konstanz (UKN) Leist Lab Neurite Outgrowth Assay in human iPSC-derived immature Dorsal Root Ganglia Neurons (UKN5) (AID 2284070; active = hit-call score of the fitted dose curve at least 0.9, where 1 is the maximum; inactive = score below 0.9). The settings on record: actives raise or lower the signal. In short, it runs like this:
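SBAD2 iPSC-derived immature peripheral neurons on Matrigel, 100.000 cells/cm2, medium with CHIR99021 (1.5 uM), SU5402 (5 uM), DAPT (5 uM); compound added 1 h post-seeding for 24 h. Calcein-AM neurite area by high-content imaging; Hoechst H-33342 viability; bidirectional fit vs DMSO.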
Turning to `O=S(=O)(O)C(F)(F)C(F)(F)C(F)(F)C(F)(F)C(F)(F)C(F)(F)C(F)(F)C(F)(F)F`, the AC50 was 752 µM (active).

With `ClC1C(Cl)C(Cl)C(Cl)C(Cl)C1Cl` (configuration not stated), the outcome was inactive. Take `O=C(O)C(F)(F)C(F)(F)C(F)(F)C(F)(F)C(F)(F)C(F)(F)C(F)(F)F`: the AC50 is 899 µM (active).

For the compound `CC(C)N(C(=O)COc1nnc(C(F)(F)F)s1)c1ccc(F)cc1`, the call was inactive. In the case of `O=[N+]([O-])/N=C1\NCCN1Cc1ccc(Cl)nc1`, the compound was called inactive.

Another assay is described as follows: CCTE_Shafer_MEA_dev_AB: CCTE's Alamar Blue Assay for Cytotoxicity in the Neural Network Formation Assay, Shafer Lab (AID 2284083).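 Also: resazurin reduction fluorescence as viability of cultured neurons; twelve days of exposure from plating with re-dosing on DIV 5 and 9.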
Conditions: not given
In short, it runs like this: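 Resazurin fluorescence, relative to DMSO, gauges viability after twelve days of exposure that began at plating of rat cortical neurons (1.5 x 10^5 cells/well, 48-well MEA); treatment renewed with full medium exchange on DIV 5 and 9.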
(Resazurin is reduced to fluorescent resorufin, in cell work by metabolically active cells.)
For the compound `O=S1OCC2C(CO1)C1(Cl)C(Cl)=C(Cl)C2(Cl)C1(Cl)Cl` (configuration not stated), the AC50 is 9.32 µM (active). With `CC[C@H](C)[C@H]1O[C@]2(C=C[C@@H]1C)C[C@@H]1C[C@@H](C/C=C(\C)[C@@H](O[C@H]3C[C@H](OC)[C@@H](O[C@H]4C[C@H](OC)[C@@H](O)[C@H](C)O4)[C@H](C)O3)[C@@H](C)/C=C/C=C3\CO[C@@H]4[C@H](O)C(C)=C[C@@H](C(=O)O1)[C@]34O)O2` (tested in a mixture with another compound), the AC50 was 7.85 µM (active) and the result was inactive. On to `Oc1cc(Cl)ccc1Oc1ccc(Cl)cc1Cl`, for which the AC50 is 14.2 µM (active). For `O=S(=O)(O)C(F)(F)C(F)(F)C(F)(F)C(F)(F)C(F)(F)C(F)(F)C(F)(F)C(F)(F)F`, the AC50 is 50 µM (active). On to `COP(=S)(OC)Oc1ccc([N+](=O)[O-])cc1`, for which the AC50 is 24.3 µM (active). Regarding `CCC(C)(C)C(=O)OC1=C(c2ccc(Cl)cc2Cl)C(=O)OC12CCCCC2`, the call was inactive. The same measure, in the same setting: the entry for `ClC1C(Cl)C(Cl)C(Cl)C(Cl)C1Cl` (configuration not stated) is “inactive”. With `CC(C)N(C(=O)COc1nnc(C(F)(F)F)s1)c1ccc(F)cc1`, the AC50 was 7.79 µM (active) and the outcome was inactive. On to `CC1(c2ccc(Oc3ccccc3)cc2)OC(=O)N(Nc2ccccc2)C1=O` (configuration not stated), for which the AC50 was 4.56 µM (active). Consider `O=C(O)COc1ccc(Cl)cc1Cl`, for which the compound was called inactive. Regarding `COP(=O)(OC)OC=C(Cl)Cl`, the AC50 was 30.4 µM (active). As for `CC1(C)C(C=C(Cl)Cl)C1C(=O)OC(C#N)c1ccc(F)c(Oc2ccccc2)c1` (configuration not stated), the AC50 is 64.4 µM (active) and the outcome was inactive.

Regarding `CNC(=O)CSP(=S)(OC)OC`, the AC50 is 50 µM (active) and 26.8 µM (active).

A short description of a further assay: CCTE_Shafer_MEA_acute_LDH: CCTE's Lactate Dehydrogenase Assay for Cytotoxicity in the Neural Acute Assay, Shafer Lab (AID 2284086).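 Also: active means LDH release rises above DMSO vehicle level.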
Conditions: not given
In short, it runs like this: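 Medium from rat cortical neuron MEA cultures sampled right after the 40 min compound-exposure recording; released LDH measured by absorbance at 490 nm. Analyzed as signal gain relative to DMSO.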
Consider `O=S1OCC2C(CO1)C1(Cl)C(Cl)=C(Cl)C2(Cl)C1(Cl)Cl` (configuration not stated), for which the outcome was inactive.

For `CC[C@H](C)[C@H]1O[C@]2(C=C[C@@H]1C)C[C@@H]1C[C@@H](C/C=C(\C)[C@@H](O[C@H]3C[C@H](OC)[C@@H](O[C@H]4C[C@H](OC)[C@@H](O)[C@H](C)O4)[C@H](C)O3)[C@@H](C)/C=C/C=C3\CO[C@@H]4[C@H](O)C(C)=C[C@@H](C(=O)O1)[C@]34O)O2` (tested in a mixture with another compound), the compound was classed as inactive. Same read-out and setting: in the case of `Oc1cc(Cl)ccc1Oc1ccc(Cl)cc1Cl` it was “inactive”. Turning to `O=C(O)CCCOc1ccc(Cl)cc1Cl`, the compound was classed as inactive. Still for that read-out and setting: the entry for `Clc1ccccc1-c1nnc(-c2ccccc2Cl)nn1` is “inactive”; for `CCCN(CCC)c1c([N+](=O)[O-])cc(C(F)(F)F)cc1[N+](=O)[O-]` it is “inactive”; for `CCC(C)(C)C(=O)OC1=C(c2ccc(Cl)cc2Cl)C(=O)OC12CCCCC2` it is “inactive”. Take `CNC(=O)/C=C(\C)OP(=O)(OC)OC`: the compound was classed as inactive. For the compound `ClC1C(Cl)C(Cl)C(Cl)C(Cl)C1Cl` (configuration not stated), the outcome was inactive.

Consider `CC(C)N(C(=O)COc1nnc(C(F)(F)F)s1)c1ccc(F)cc1`, for which the outcome was inactive. Still for that read-out and setting: the entry for `C[C@H]1[C@H](c2ccc(Cl)cc2)SC(=O)N1C(=O)NC1CCCCC1` is “inactive”. On the same count and under the same terms, the entry for `CC1(C)C(C=C(Cl)Cl)C1C(=O)OC(C#N)c1ccc(F)c(Oc2ccccc2)c1` (configuration not stated) is “inactive”; for `N#CN` it is “inactive”. As to `Oc1ccc(Cl)cc1Cc1ccccc1`, the call was inactive. Still for that read-out and setting: in the case of `O=C1c2ccccc2C(=O)N1SC(Cl)(Cl)Cl` it was “inactive”. Consider `CCCN(CCOc1c(Cl)cc(Cl)cc1Cl)C(=O)n1ccnc1`, for which the result was inactive.
